Pf Dd2 inh – inhibitors of Plasmodium falciparum Dd2 growth. P. falciparum Dd2 growth, SYBR Green, 72 h. 120,000 tested, 4.3% active. Potency, µM (top dose mostly 28.9 µM), most hits filed as inhibitors. AID 1347417; active = well fitted inhibition curve with a large enough effect; also: nearly all actives have a fitted effect of over 65% in size
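Readout: SYBR Green fluorescence, 485 nm excitation, 535 nm emission, after ~16 h lysis at 37C. Before that, Dd2-infected red cells (2.5% hematocrit) grew 72 h with compound, 29 uM top final concentration.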
Hits are given with their value; i = inactive; [ ] = remark or other dose. The entries come from a sample that favours hits as a whole.

SMILES	Pf Dd2 inh
COc1ccc(NC(=O)c2c(OC)cc(=O)n3c2CCCC3)cc1OC	i
O=C(CCCc1ccccc1)N1CCC(c2noc(-c3cnccn3)n2)C1 (stereo not drawn)	i[5.79 µM]
CN1CCC(Cn2ccc3c(N4CCOCC4)nc(-c4cccc5[nH]ccc45)cc32)CC1	i
CCN1C(=O)COC[C@@H]1[C@H](O)c1ccc(NC(=O)c2cccs2)cc1	i
COc1ccc(C(=O)Nc2ccc(-c3noc([C@@H]4CCCN4Cc4ccc(Cl)cc4)n3)cn2)cc1	11µM
Cc1ccc(-c2noc([C@@H]3CCCN3C(=O)c3ccc(C)nc3)n2)cc1	i
Cn1c(=O)c2c(nc(SCC(=O)Nc3ccc(F)cc3F)n2Cc2ccccc2)n(C)c1=O	i
CN(C)CCCC(=O)NC[C@@H]1CC[C@H]2C[C@@H]1C2(C)C	10µM
N#Cc1ccc(CN2CC3(Cc4ccccc4C(=O)N3)C2)cc1	i
O=C(Cn1cnnn1)N1C[C@@H](COCC2CC2)[C@H](c2ccncc2)C1	i
CNC(=O)c1cc(-c2ccccc2OC)cc2c1OCCN2Cc1cccnc1	i
COCCN1C(=O)[C@@H]2C[C@@H](CN2Cc2ccc(C(F)(F)F)cc2)Oc2ccccc21	14µM
CN(C)c1nc(-c2ccccc2)nc2c1CCN(C(=O)c1ccncc1)C2	i
CCCC1(CO)CCCN(Cc2cc(OC)c(OC)cc2F)C1 (stereo not drawn)	i
Cc1ncoc1C(=O)N1CCCN(C(=O)C2CC2)C(c2ccccc2)CC(=O)NCC1 (stereo not drawn)	i
Cc1ccc(CN(C(=O)c2ccco2)c2ccc(CC(=O)NCc3ccccc3)cc2)cc1	i
CCCSC1=NC2(CCN(C(=O)NC3CCCCC3)CC2)N=C1c1ccc(OC)cc1	11µM
OC1CC(c2cc(NCCc3nc(Cc4ccccc4)no3)ncn2)C1 (stereo not drawn)	i
COc1ccc(C(=O)Nc2cccc(-c3nnc4n3CCCC4)c2)cc1OC	5µM
COc1ccccc1CC(=O)N1CC[C@@H]2NC(=O)[C@H]3C[C@H](NC(=O)C4CCCC4)CN3C(=O)[C@H]21	i
CCCc1ccc(S(=O)(=O)N(CCC)CC2CCOC2)cc1 (stereo not drawn)	i[5.79 µM]
CC(C)NC(=O)C[C@@H]1O[C@H](CNC(=O)C2CC2)[C@@H](O)[C@H]1O	i
Cc1ccc(-c2nc(C(=O)NCc3ccc(F)cc3F)no2)cc1	i
CCOc1cc(=O)n2c(c1C(=O)Nc1cc(OC)cc(OC)c1)CCCC2	i
CCSc1nn(CC(=O)Nc2ccc(C(=O)OC)cc2)c(N)c1S(=O)(=O)c1ccc(C)cc1	i
SMILES	Pf Dd2 inh
COc1ccc(-c2cn3c(n2)sc2cc(C(=O)NCCCN4CCCCCC4)ccc23)cc1	8.9µM
Cc1nnc(-c2cc(-c3ccnn3C)ccn2)n1-c1ccccc1	i
Cc1sc2c(c1C)c(=O)n(Cc1ccccc1)c(=O)n2Cc1ccc(F)cc1	i
O=C(NCCc1ccc(Cl)cc1)c1nc(-c2ccc(Cl)cc2Cl)c2ccccn12	i
Cc1ccc(-n2c(=O)c3cccnc3n2CC(=O)Nc2cccc(C)c2C)cc1	3.5µM
O=C1NC2(CCN([S+](=O)([O-])c3ccccc3)C2)COc2ccccc21 (stereo not drawn)	i
O=C(Cc1cccc(F)c1)Nc1ccc(-c2nnc3n2CCCC3)cc1	i
Cc1cc(NC(=O)c2ccc3c(c2)N(C)C2CCCCCN2C3=O)ccc1Cl (stereo not drawn)	i
COc1ccc(CNC(=O)Nc2cn(CC(C)C)c(=O)c3ccccc23)c(OC)c1	i
O=C(c1ccc(F)c(Cl)c1)N1CCCC2(C1)NC(=O)N(Cc1ccccc1)C2=O (stereo not drawn)	i
CCNC(=O)Cn1c(-c2cccs2)cc2ccccc21	i
CCN(CC)C(=O)c1sc2c(c1C)c(=O)n(CCc1ccccc1)c(=O)n2Cc1ccc(C)cc1	11µM
O=C1NC2(CCCN(Cc3cccc4ccccc34)C2)Oc2ccccc21 (stereo not drawn)	i
CN1c2cc(C(=O)NCc3cccc(F)c3)ccc2C(=O)N2CCCCC21 (stereo not drawn)	i
CCN(CC)Cc1cnc2c(C(=O)N3CCCCCCC3)cnn2c1	i
COC(=O)[C@H](Cc1ccc(OC)cc1)NC(=O)[C@@H]1CN(S(C)(=O)=O)CCN1S(=O)(=O)c1ccccc1	i
COc1ccc2[nH]c(C[C@@H]3C[C@@H](C(C)C)[C@H](CNC(=O)C4CCC4)C=C3C)nc2n1	11.2µM
Cc1cc2nn(-c3ccccc3)nc2cc1NC(=O)c1cccc2c(Cl)cccc12	i
CC(=O)N1CCN([C@H]2[C@@H]3OC[C@@H](O3)[C@@H](NC(=O)NC3CCCCC3)[C@@H]2O)CC1	i
O=C(CCn1c(=O)c2cccn2c2cccnc21)N1CCN(c2cccc(C(F)(F)F)c2)CC1	i
Cc1ccc(C(=O)N2CCn3c(nn(-c4ccc(C)cc4)c3=O)C2)cc1	i
CC1=C[C@@H](CNC(=O)C2CCCCC2)[C@H](C(C)C)C[C@H]1Cc1nc2ccccc2n1C	10µM
O=C(c1cccc(F)c1)N1CCC(n2cnnc2-c2ccccc2)CC1	i
O=C(CCC(F)(F)F)NC1CC(=O)N(Cc2ccccc2Cl)C1 (stereo not drawn)	i
CCOCCCNC(=O)c1c(OCC)cc(=O)n2c1CCCCC2	i
SMILES	Pf Dd2 inh
COc1cc(-c2ccnc3nc(C4CCC4)nn23)cc(OC)c1OC	i
O=C(O)c1ccc(NCc2nc3c(n2Cc2ccccc2)C(=O)N(Cc2cccc(Cl)c2)CCN3)cc1	i
CC(c1cccs1)N(C)Cc1cccc2ccccc12 (stereo not drawn)	13µM
O=C(CCC1CCCN(Cc2cccnc2)C1)Nc1ccccc1F (stereo not drawn)	i
COc1ccccc1/C=C/C(=O)Nc1nc2n(n1)C(c1ccc(F)cc1)C=C(c1ccccc1)N2 (stereo not drawn)	10µM
COC(=O)[C@@H]1Cc2c([nH]c3ccccc23)[C@H]2C[C@@H](NCCNC(C)=O)C[C@@H](c3ccc(C)cc3)N21	i
CCc1ccccc1N(C)C(=O)Nc1cn(CC(C)C)c(=O)c2ccccc12	8.9µM
CCCn1ccnc1-c1c(-c2ccccc2)ncn1CCCC(=O)OC	i
C[C@@H](NCC1CC1)c1onc(-c2ccc(Cl)cc2)c1C(=O)O	i
COc1cccc(-c2cc(-c3c(C)noc3C)cc3c2C(=O)N(C)C3=O)c1OC	i
Cc1nn(-c2ccccc2)c(=O)n1CC(=O)NCC1OCCc2ccccc21 (stereo not drawn)	i
Cc1cccc(Cl)c1NC(=O)CN1C(=O)NC(c2ccc(Cl)cc2)C2=C1COC2=O (stereo not drawn)	i
COC(=O)[C@@H]1Cc2c([nH]c3ccccc23)[C@H]2C[C@@H](NC3CC3)C[C@@H](c3ccc(F)cc3)N21	4.5µM
O=C1N(Cc2ccc(F)cc2)C[C@H]2CN(Cc3ccccn3)CCN12	i
O=C(N[C@H]1CO[C@H]2[C@@H]1OC[C@@H]2n1cc(CC2CCCCC2)nn1)c1ccc(C(F)(F)F)cc1	i
COc1ccc(-c2cc(-c3cccnc3)c3cncn3c2)cn1	i
CC(=O)N1CCN(Cc2ccc(F)c(C(F)(F)F)c2)CC(O)C1 (stereo not drawn)	i
CC(=O)c1ccc(NC(=O)c2ccc(-c3nc(CSc4ccccc4)c(C)o3)cc2)cc1	i
CCN1CCC2(CCC1=O)CN(Cc1nc3c(cnn3C)c(=O)[nH]1)CCN2C (stereo not drawn)	i
CCS(=O)(=O)Nc1ccc(C2(C(=O)NCc3cccnc3)CCCCC2)cc1	i
Oc1ccccc1CN1CCNc2cc(Nc3cccnc3)ncc2C1	8.9µM

Source: PubChem BioAssay
